Test results published in the supplement of paper PMC12350171.
Counter-ions that a name gives are not always drawn.

How the values were obtained:
Settings in all cases: 20 µM
[1] = system: Haemophilus parainfluenzae; experiment: growth AUC normalised to DMSO control (fraction of control); higher = less growth inhibition, active = hit call of the paper
Procedure, shortened: (§1)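 Pathogens were passaged twice under anaerobic conditions, then inoculated into pre-reduced mGAM plates at a starting OD578 of 0.01, with compound at 20 μM and 1% DMSO, and sealed with breathable membranes. For Haemophilus parainfluenzae, the medium was supplemented with hemin and NAD. OD578 was read every hour for 24 h in three biological replicates. Growth-curve AUC was calculated by the trapezoidal rule up to the exponential-to-stationary transition and normalised to DMSO controls on the same plate.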

[2] = system: Salmonella enterica typhimurium; experiment: as above
Procedure, shortened: as §1

[3] = system: Shigella flexneri; experiment: as above
Procedure, shortened: as §1

[4] = system: Vibrio cholerae; experiment: as above
Procedure, shortened: as §1

[5] = system: Yersinia pseudotuberculosis; experiment: as above
Procedure, shortened: as §1

[6] = system: P. vulgatus RND KO; experiment: growth AUC normalised to DMSO control (median) (fraction of control); higher = less growth inhibition, active = hit call of the paper
Procedure, shortened: (§2)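 In 96-well plates of mGAM seeded at OD578 0.01, strains that had been passaged twice overnight without oxygen were exposed to approved-drug library compounds at 20 μM with 1% DMSO. Hourly OD578 readings were taken for 24 h in an anaerobic incubator. The trapezoidal-rule area under the curve, with curves truncated at entry into stationary phase, was expressed relative to same-plate vehicle wells as the median of three biological replicates.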

[7] = system: P. vulgatus WT; experiment: as above
Procedure, shortened: as §2

[8] = system: S. enterica typhimurium WT; experiment: as above
Procedure, shortened: as §2

[9] = system: S. enterica typhimurium tolC KO; experiment: as above
Procedure, shortened: as §2

Measured: growth AUC normalised to DMSO control
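Wherever growth AUC normalised to DMSO control (median) is given: active when median AUC fell below 0.1.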

CN1CCC2(C)c3cc(O)ccc3N(C)C12 (single isomer, unassigned; (-)) [(-) Eseroline fumarate salt]
inactive: [1] 1.02 | [2] 0.999 | [3] 1.01 | [4] 0.995 | [5] 1.01 | [6] 0.979 | [7] 0.999 | [8] 1.01 | [9] 0.999

CC(C)c1c(CN(C)C(C)Cc2ccccc2)n(C)n(-c2ccccc2)c1=O (stereo not drawn) [Famprofazone]
inactive: [1] 0.971 | [2] 0.997 | [3] 1.03 | [4] 0.965 | [5] 1 | [6] 0.992 | [7] 1 | [8] 1.01 | [9] 0.871

O=C1CC[C@@]2(O)[C@H]3Cc4ccc(O)c5c4[C@@]2(CCN3CC2CC2)[C@H]1O5 [Naltrexone hydrochloride dihydrate]
inactive: [1] 0.995 | [2] 1 | [3] 0.992 | [4] 1 | [5] 1.01 | [6] 0.994 | [7] 1.02 | [8] 0.993 | [9] 0.998

C[C@]12Cc3c[nH]nc3C[C@@H]1CC[C@@H]1[C@@H]2CC[C@@]2(C)[C@H]1CC[C@]2(C)O [Stanozolol]
inactive: [1] 0.949 | [2] 1.01 | [3] 0.987 | [4] 0.998 | [5] 1 | [6] 0.959 | [7] 0.966 | [8] 1.02 | [9] 0.966

C=CCN1CC[C@]23c4c5ccc(O)c4O[C@H]2C(=O)CC[C@@]3(O)[C@H]1C5 [Naloxone hydrochloride]
inactive: [1] 1.01 | [2] 0.981 | [3] 1.03 | [4] 1 | [5] 1.01 | [6] 1.03 | [7] 0.997 | [8] 1.01 | [9] 1

Fc1ccc(C(OCCN2CCN(CCCc3ccccc3)CC2)c2ccc(F)cc2)cc1
inactive: [1] 0.991 | [2] 1 | [3] 0.998 | [4] 0.944 | [5] 0.995 | [6] 0.994 | [7] 0.966 | [8] 0.999 | [9] 0.914

CCN[C@@H](C)Cc1cccc(C(F)(F)F)c1 [Dexfenfluramine hydrochloride]
inactive: [1] 1.01 | [2] 0.995 | [3] 1.02 | [4] 1.02 | [5] 0.995 | [6] 1 | [7] 1.02 | [8] 0.996 | [9] 1

COc1ccc2c(c1)[C@]13CCCC[C@@H]1[C@H](C2)N(C)CC3 [Dextromethorphan hydrobromide monohydrate]
inactive: [1] 1.02 | [2] 0.982 | [3] 0.988 | [4] 0.955 | [5] 0.97 | [6] 1.02 | [7] 1 | [8] 0.995 | [9] 0.985

C[C@]12CC[C@H](O)C[C@H]1CC[C@@H]1[C@@H]2C[C@@H](O)[C@]2(C)[C@@H](C3=CC(=O)OC3)CC[C@]12O [Digoxigenin]
inactive: [1] 1.01 | [2] 1.03 | [3] 0.999 | [4] 1.03 | [5] 0.998 | [6] 0.998 | [7] 1.04 | [8] 1.01 | [9] 1

COc1ccc(Cc2nccc3cc(OC)c(OC)cc23)cc1OC [Papaverine hydrochloride]
inactive: [1] 0.976 | [2] 1 | [3] 0.971 | [4] 0.944 | [5] 0.997 | [6] 0.997 | [7] 1.01 | [8] 1.01 | [9] 0.976

C[C@]12CCC(=O)C=C1C=C[C@@H]1[C@@H]2CC[C@@]2(C)[C@H]1CC[C@@]2(O)CCC(=O)O [Canrenoic acid potassium salt]
inactive: [1] 0.979 | [2] 0.993 | [3] 0.97 | [4] 1.02 | [5] 0.983 | [6] 1.01 | [7] 0.996 | [8] 1.01 | [9] 1

CN(C)C(=O)Oc1cc(OC(=O)N(C)C)cc(C(O)CNC(C)(C)C)c1 (stereo not drawn) [Bambuterol hydrochloride]
inactive: [1] 0.992 | [2] 1 | [3] 0.997 | [4] 1 | [5] 1.02 | [6] 1.05 | [7] 1.02 | [8] 1.01 | [9] 1.01
